The values that follow come from PubChem BioAssay (NCI).

Each structure is given as a SMILES string. Several values for one entry are separate records, joined by “and”; a condition that tells them apart may be missing. Equal values may be shown once. This is part of a sample that, as a whole, favours compounds with a hit. Of some 83,000 tested, about 20% had one in any assay.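 Single-concentration screen, 48 h exposure, 96-well plates. Endpoint: percent growth. Below 10 = active.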 Values without a mark were called inactive. Activity calls are given as the source filed them.

The assay has as its system MDA-MB-468 breast. Kind of assay: NCI-60 one-dose screen, 48 h (100 = growth as untreated, 0 = no growth, -100 = all killed). As to conditions: 10 µM unless noted.
As for `O=C(Nc1ccc(NC(=O)c2cc(=O)[nH]c3ccccc23)cc1)Nc1cccc(C(F)(F)F)c1`, the growth is 24.6%. Consider `c1ccc(CCc2ccccc2-c2cc(-c3ccccc3)on2)cc1`, for which the growth is 93.8%. On to `CS(=O)(=O)OCC1NC(=O)C(COS(C)(=O)=O)NC1=O` (stereo not given), for which the growth is 87% and 79.3%. As for `O=C(Nc1ccccc1)Nc1ccccc1CNc1nc(Nc2ccc(OCCN3CCCC3)cc2)ncc1Cl`, the growth is 17.7%. Under `COc1cc(/C=C2\CN(S(=O)(=O)c3ccccc3)C/C(=C\c3cc(CN4CCCCC4)c(O)c(OC)c3)C2=O)cc(CN2CCCCC2)c1O` stands 53.2%; under `CCOC(=O)c1c(C)nc2c(c1N)/C(=C/c1cccs1)C(=O)N2c1ccc(OC)cc1`, 28.2%.

Take `O=C(O)c1cn(C2CC2)c2cc(N3CCN(Cc4cc(Cl)ccc4O)CC3)c(F)cc2c1=O`: the growth is 81.9%. For the compound `O=C(C1CCC1)N1N=C(c2ccc(-n3ccc(C(F)(F)F)n3)cc2)CC1c1ccc[nH]1` (stereo not given), the growth is 106%. As to `COc1cc(-c2ncn(/C=C\C(=O)OC(C)C)n2)cc(C(F)(F)F)c1`, the growth was -40.6% (active). Consider `O=C(CN1CCCCC1)Sc1nnc2sc3ccccc3n12`, for which the growth was 97.1%. For `O=C(Nc1cc(Cl)ccc1O)c1ccc(Nc2ccnc(C(F)(F)F)c2)cc1`, the growth was 58.7%. Consider `O=C1c2c(c3c4ccc(Br)cc4oc3c3[nH]c4ccccc4c23)C(=O)N1O`, for which the growth was 45.3%.

For `O=C1c2ccccc2CCC1(Br)Br`, the growth was -42.2% (active). As for `COc1cc2c(c(OC)c1)C1c3cc(OC)ccc3NC(=O)N1CC2` (stereo not given), the growth was 70.1%. For the compound `O=C(c1cnn2c1NC(c1ccc(F)cc1)C2)N1CCCCC1` (stereo not given), the growth is 107%. `CC(=O)Oc1cccc(OC(C)=O)c1OC(C)=O`: the growth was 97.6%. With `CCSc1ccc([C@@H]2[C@@H](N)C(=O)N2c2cc(OC)c(OC)c(OC)c2)cc1`, the growth was 17%. Take `O=c1c2cccc3c(Nc4ccc(F)cc4)ccc(c32)c2nc3ccccc3n12`: the growth is -43.8% (active). On to `Cc1ccccc1CC(N)C(=O)O` (stereo not given), for which the growth is 117%.

As for `COc1ccccc1C(=O)/C=C/c1cc2cccc(OC)c2[nH]c1=O`, the growth is -43.9% (active). Under `Cc1ccc(S(=O)(=O)c2nc(-c3ccccc3)oc2Sc2nc3ccccc3s2)cc1` stands 52.1%. Turning to `NC(N)=Nc1cc2ccccc2c2ccccc12`, the growth is 54.4%. To `CCCCc1nc2c(N)nc3ccccc3c2n1Cc1ccc(OC)cc1` belongs 41.2%. To `COc1cc(C2C3=C(COC3=O)N(CCO)c3cc4c(cc32)OCCO4)cc(OC)c1OC` (stereo not given) belongs -64.5% (active).

In the case of `Cc1ccc2c(c1)=C/C(=C\c1cc(-c3ccccc3)oc1O)C(=O)N=2`, the growth was 109%.

`CCCCCN1C=C/C(=C\C(=O)N2CCCc3ccccc32)c2ccccc21`: the growth was 40%. As to `COc1ccc2c(c1)O/C(=C/c1ccc(OCC(=O)Nc3ccc(S(N)(=O)=O)cc3)cc1)C2=O`, the growth was 86.3%. Take `O=C(CSc1ncc(-c2ccccc2)n1-c1ccccc1)Nc1ccc(-c2nc3ccccc3s2)cc1`: the growth is 15.4%. To `O=C1C=C(OCC=C(C(F)(F)F)C(F)(F)F)c2ccccc2C1=O` belongs -51.2% (active). Take `CCCCC[C@H]1C/C=C2/C(=O)C(Cl)=C[C@@H]2C/C=C\CCCC(=O)O[C@@H](CCCCC)C/C=C2/C(=O)C(Cl)=C[C@@H]2C/C=C\CCCC(=O)O1`: the growth was -46% (active).

`CN(C)CCNC(=O)c1cccc(-c2cnc3ccc(-c4ccc5c(c4)OCO5)nn23)c1`: the growth was 66.9%. Take `Cc1ccc(C)c(C(O)(c2cc(C)ccc2C)C2(O)CCCCC2)c1`: the growth is 90.5%. `c1ccc(C2=Nc3ccccc3SC2)cc1`: the growth is 122%. On to `CCOC(=O)c1sc2ncnc(Nc3ccc4c(cnn4C(=O)Nc4ccccc4)c3)c2c1C`, for which the growth is 78.1%. For `Cc1ccc(N=C2CSc3nnc(-c4csc5c4CCCC5)n3N2)cc1`, the growth was 17%. Under `C=C(C)[C@@H]1CC[C@]2(C)[C@H](CC[C@@H]3[C@@H]([C@@](C)(O)CCC=C(C)C)CC[C@]32C)[C@@]1(C)CCC(=O)O` stands 8.85% [100 µM] (active). Under `COc1ccc(Cn2c(NCCCN(C)C)nc(=O)n(Cc3ccc(F)cc3)c2=O)cc1` stands 85.8%; under `Nc1cc(-c2ccc(Cl)cc2)nn1-c1nc(-c2ccc(Br)cc2)cs1`, 99.4%.

`CN1C(=O)/C(=C\c2nc([P+](c3ccccc3)(c3ccccc3)c3ccccc3)c(N3CCOCC3)o2)SC1=S`: the growth is 10.1%. Regarding `CC(C)CC1NC(=O)C(CCCN)NC(=O)C(C(C)C)NC(=O)C2CCCN2C(=O)C(Cc2ccccc2)NC(=O)C(CC(C)C)NC(=O)C(CCCN)NC(=O)C(C(C)C)NC(=O)C2CCCN2C(=O)C(Cc2ccccc2)NC1=O` (stereo not given), the growth was -78.1% (active).
